Results from PubChem BioAssay (NCATS).
Values joined by “and” are separate entries in the source; they are usually repeats but may differ in a detail not shown here. Identical values can stand only once. Results filed as inconclusive are left out. Active and inactive are the calls of the source. Unless noted, the call rests on the fitted dose curve; in most records, active means well fitted curve in the direction sought with a large enough effect; inconclusive means small, poorly fitted or top-dose-only effect, or another doubt; inactive means no such curve, though single readings can be large; an effect the other way counts as inactive or inconclusive.

How the values were obtained:
[1] = P-glycoprotein substrates identified in KB-8-5-11 adenocarcinoma cell line, qHTS therapeutic library screen (AID 1346987); further: nearly all actives have a fitted effect of over 65% in size; further: potency means the concentration at half of the fitted maximal effect
Summary of the method: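 P-gp-mediated resistance screen: KB-8-5-11 cells treated 72 h with compounds in dose-response. CellTiter-Glo viability.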

[2] = NS1 protein of Zika virus - qHTS assay to identify small molecule inhibitors in human HEK 293 cells (AID 1347053); further: nearly all actives have a fitted effect of over 55% in size; further: potency means the concentration at half of the fitted maximal effect
Summary of the method: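 Following 20 h seeding, HEK 293 cells took compound, then 1 h later ZIKV MR766 (MOI = 0.5). Incubation ran 24 h at 37 C before TR-FRET detection of NS1; a drop in signal indicates inhibition.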

[3] = qHTS for Inhibitors of the Functional Ribonucleoprotein Complex (vRNP) of Lassa (LASV) Arenavirus: Viability assay - alamar blue signal for LASV Primary Screen (AID 1347083; calls by dose curve; tested in HEK293 reporter line; further: nearly all actives have a fitted effect of over 80% in size; further: potency means the concentration at half of the fitted maximal effect)
[4] = target: Nucleoprotein (Lymphocytic choriomeningitis virus (strain Armstrong)) (UniProt P09992); test: qHTS for Inhibitors of the Functional Ribonucleoprotein Complex (vRNP) of Lymphocytic Choriomeningitis Arenaviruses (LCMV): LCMV Primary Screen - GLuc reporter signal (AID 1347086; calls by dose curve; further: nearly all actives have a fitted effect of over 70% in size; further: potency means the concentration at half of the fitted maximal effect)
[5] = qHTS for Inhibitors of the Functional Ribonucleoprotein Complex (vRNP) of Lassa (LASV) Arenavirus: LASV Primary Screen - GLuc reporter signal (AID 1347082; calls by dose curve; tested in HEK293 reporter line; further: nearly all actives have a fitted effect of over 60% in size; further: potency means the concentration at half of the fitted maximal effect)
[6] = qHTS for Inhibitors of the Functional Ribonucleoprotein Complex (vRNP) of Lymphocytic Choriomeningitis Arenaviruses (LCMV): Viability assay - alamar blue signal for LCMV Primary Screen (AID 1347085; calls by dose curve; tested in HEK293 reporter line; further: nearly all actives have a fitted effect of over 80% in size; further: potency means the concentration at half of the fitted maximal effect)
[7] = target: T1, Tyrosine-protein phosphatase non-receptor type substrate 1 (Homo sapiens) + Leukocyte surface antigen CD47 (Homo sapiens) (UniProt P78324+Q08722); test: CD47-SIRPalpha protein protein interaction - LANCE assay qHTS validation (AID 1347057; active means well fitted curve in the direction sought with a large enough effect in the signal ratio, with a control signal flat, not every such curve was filed as active; the % refers to the signal ratio; further: series mostly up to about 38 µM)
Summary of the method: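 First, His-tagged CD47 and Eu-labelled anti-His antibody met the compound for 30 min; next, site-specifically biotinylated SIRPalpha was added for 30 min; finally streptavidin-APC was added before reading the TR-FRET ratio.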

[8] = target: T1, Tyrosine-protein phosphatase non-receptor type substrate 1 (Homo sapiens) + Leukocyte surface antigen CD47 (Homo sapiens); test: CD47-SIRPalpha protein protein interaction - HTRF assay qHTS validation (AID 1347058; active means well fitted curve in the direction sought with a large enough effect in the signal ratio, not every such curve was filed as active; the % refers to the signal ratio; further: series mostly up to about 38 µM)
Summary of the method: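 TR-FRET read (Ch1/Ch2 ratio) of soluble extracellular CD47 and Avi-biotinylated SIRPalpha domains in PBS pH 7.4 with 0.05% IGEPAL; 7-point compound titration. Sequential 30 min room-temperature steps; non-biotinylated SIRPalpha as control inhibitor.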

[9] = target: T1, Tyrosine-protein phosphatase non-receptor type substrate 1 (Homo sapiens) + Leukocyte surface antigen CD47 (Homo sapiens); test: CD47-SIRPalpha protein protein interaction - Alpha assay qHTS validation (AID 1347059);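 further: bead proximity luminescence from CD47 binding SIRPalpha after compound preincubation with SIRPalpha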
Summary of the method: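 Soluble extracellular domains: Avi-tag biotinylated SIRPalpha (25 nM) preincubated 30 min RT with compound, then 6His-CD47 (12.5 nM) 30 min; Ni-NTA acceptor and streptavidin donor beads (10 ug/mL) 30 min, AlphaScreen read. PBS pH 7.4, 0.05% IGEPAL.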

[10] = target: Parathyroid hormone/parathyroid hormone-related peptide receptor (Homo sapiens) (UniProt Q03431); test: qHTS for PTHR1 Agonists: Optimization Screen against the NCGC LOPAC library (AID 1347079);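 further: GloSensor cAMP luminescence in HEK-293 GP2 cells expressing human PTHR1 with IBMX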
Summary of the method: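 Compounds were tested across a qHTS titration. PTHR1-expressing GP2 cells report cAMP rises via GloSensor luminescence after 1 hr compound exposure at 37C with IBMX present.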

[11] = Natriuretic polypeptide receptor (hNpr1) antagonism - Pilot counterscreen GloSensor control cell line (AID 1347045; calls by dose curve; further: series mostly up to about 38 µM)
Summary of the method: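 This counterscreen uses HEK293 cells expressing the GIP/pGS-40F cGMP biosensor. Compound-treated cells are challenged with 50 uM sodium nitroprusside, and the luciferase signal is compared before and after stimulation.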

[12] = target: Atrial natriuretic peptide receptor 1 (Homo sapiens) (UniProt P16066); test: Natriuretic polypeptide receptor (hNpr1) antagonism - Pilot screen (AID 1347049; calls by dose curve;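 further: agonist-evoked cGMP luminescence read 20 min after hNppA addition; series mostly up to about 58 µM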)
Summary of the method: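 HEK293 cells co-expressing hNpr1 and the GloSensor pGS-40F cGMP luciferase sensor were preloaded with 2% GloSensor reagent for 2 h. Compounds were added for 30 min at room temperature, then cells were stimulated with 0.1 nM hNppA for 20 min before luminescence readout.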

[13] = target: Atrial natriuretic peptide receptor 2 (Homo sapiens) (UniProt P20594); test: Natriuretic polypeptide receptor (hNpr2) antagonism - Pilot subtype selectivity assay (AID 1347050; calls by dose curve)
Summary of the method: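 cGMP-sensor HEK293/hNpr2 cells; 2% GloSensor reagent 2 h RT; compounds 30 min; baseline luminescence read; 1 nM hNppC agonist 20 min RT; final luminescence read by CCD camera. Antagonism = reduced post-agonist signal.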

Measured: Potency

Atrial natriuretic peptide receptor 1 (Homo sapiens), sequence (P16066 whole entry, looked up): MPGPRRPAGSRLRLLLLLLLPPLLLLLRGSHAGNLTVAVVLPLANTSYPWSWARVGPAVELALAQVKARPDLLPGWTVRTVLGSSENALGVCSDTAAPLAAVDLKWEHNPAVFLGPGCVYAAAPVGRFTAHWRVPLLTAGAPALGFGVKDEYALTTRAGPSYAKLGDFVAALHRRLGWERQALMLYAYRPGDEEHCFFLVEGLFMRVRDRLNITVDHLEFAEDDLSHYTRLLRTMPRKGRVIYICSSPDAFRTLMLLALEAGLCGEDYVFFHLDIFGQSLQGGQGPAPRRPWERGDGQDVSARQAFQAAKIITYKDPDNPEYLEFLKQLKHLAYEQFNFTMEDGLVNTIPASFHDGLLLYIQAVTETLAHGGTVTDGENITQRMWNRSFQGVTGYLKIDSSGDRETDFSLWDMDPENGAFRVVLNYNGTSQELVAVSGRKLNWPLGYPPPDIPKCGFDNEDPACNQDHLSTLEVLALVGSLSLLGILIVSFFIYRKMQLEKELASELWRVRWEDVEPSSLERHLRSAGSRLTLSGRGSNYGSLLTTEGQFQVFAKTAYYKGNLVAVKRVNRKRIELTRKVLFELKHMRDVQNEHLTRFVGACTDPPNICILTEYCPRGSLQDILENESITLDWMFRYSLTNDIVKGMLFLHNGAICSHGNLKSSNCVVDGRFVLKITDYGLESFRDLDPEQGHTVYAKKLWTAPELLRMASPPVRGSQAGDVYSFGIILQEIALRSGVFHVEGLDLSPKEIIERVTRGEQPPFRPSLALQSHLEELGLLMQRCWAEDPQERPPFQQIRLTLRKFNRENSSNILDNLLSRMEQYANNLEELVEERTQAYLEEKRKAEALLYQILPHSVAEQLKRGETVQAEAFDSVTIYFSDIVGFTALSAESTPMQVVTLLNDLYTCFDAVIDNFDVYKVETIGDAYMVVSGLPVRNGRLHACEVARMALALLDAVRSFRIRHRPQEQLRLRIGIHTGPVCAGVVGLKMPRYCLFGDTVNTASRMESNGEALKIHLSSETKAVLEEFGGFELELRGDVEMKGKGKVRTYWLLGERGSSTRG
Atrial natriuretic peptide receptor 2 (Homo sapiens), sequence (P20594 whole entry, looked up): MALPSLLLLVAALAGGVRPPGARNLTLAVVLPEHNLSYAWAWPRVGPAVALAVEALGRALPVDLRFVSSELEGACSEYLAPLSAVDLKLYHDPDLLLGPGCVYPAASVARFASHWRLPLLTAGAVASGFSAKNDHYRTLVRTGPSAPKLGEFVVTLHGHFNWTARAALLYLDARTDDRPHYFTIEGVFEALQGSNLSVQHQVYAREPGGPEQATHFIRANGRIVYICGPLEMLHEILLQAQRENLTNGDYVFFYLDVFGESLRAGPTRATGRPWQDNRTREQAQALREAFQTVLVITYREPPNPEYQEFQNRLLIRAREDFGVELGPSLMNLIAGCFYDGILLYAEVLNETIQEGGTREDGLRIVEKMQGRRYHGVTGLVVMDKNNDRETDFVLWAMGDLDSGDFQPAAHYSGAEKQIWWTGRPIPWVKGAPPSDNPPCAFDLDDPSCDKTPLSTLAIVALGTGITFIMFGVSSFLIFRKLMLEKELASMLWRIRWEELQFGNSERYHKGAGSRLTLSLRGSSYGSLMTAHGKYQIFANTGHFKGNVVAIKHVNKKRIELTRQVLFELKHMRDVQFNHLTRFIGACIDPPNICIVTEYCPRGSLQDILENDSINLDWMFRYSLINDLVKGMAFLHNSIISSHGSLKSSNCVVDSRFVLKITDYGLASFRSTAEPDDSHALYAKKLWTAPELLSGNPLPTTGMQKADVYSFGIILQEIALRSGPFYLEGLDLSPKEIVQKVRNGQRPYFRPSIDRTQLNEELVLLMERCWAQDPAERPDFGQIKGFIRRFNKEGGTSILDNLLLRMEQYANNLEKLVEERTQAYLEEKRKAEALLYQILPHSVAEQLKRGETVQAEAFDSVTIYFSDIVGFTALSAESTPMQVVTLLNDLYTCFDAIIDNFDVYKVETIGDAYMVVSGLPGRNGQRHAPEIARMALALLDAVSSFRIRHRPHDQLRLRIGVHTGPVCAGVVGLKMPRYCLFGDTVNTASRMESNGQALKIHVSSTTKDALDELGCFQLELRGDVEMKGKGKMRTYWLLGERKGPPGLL
Nucleoprotein (Lymphocytic choriomeningitis virus (strain Armstrong)), sequence (P09992 whole entry, looked up): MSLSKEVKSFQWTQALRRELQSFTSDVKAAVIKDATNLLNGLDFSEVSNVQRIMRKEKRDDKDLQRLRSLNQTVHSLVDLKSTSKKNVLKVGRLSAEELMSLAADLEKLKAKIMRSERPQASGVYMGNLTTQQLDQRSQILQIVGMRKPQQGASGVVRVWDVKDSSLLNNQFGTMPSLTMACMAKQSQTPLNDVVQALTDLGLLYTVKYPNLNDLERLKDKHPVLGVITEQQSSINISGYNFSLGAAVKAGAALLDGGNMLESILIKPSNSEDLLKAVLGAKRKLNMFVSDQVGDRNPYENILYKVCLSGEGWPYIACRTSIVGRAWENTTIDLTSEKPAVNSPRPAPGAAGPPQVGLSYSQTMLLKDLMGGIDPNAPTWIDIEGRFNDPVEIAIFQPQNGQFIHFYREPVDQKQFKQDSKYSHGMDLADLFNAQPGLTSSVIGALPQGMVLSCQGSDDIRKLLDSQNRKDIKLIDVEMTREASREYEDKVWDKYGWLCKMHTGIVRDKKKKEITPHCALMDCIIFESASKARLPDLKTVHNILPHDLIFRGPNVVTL
Parathyroid hormone/parathyroid hormone-related peptide receptor (Homo sapiens), sequence (Q03431 whole entry, looked up): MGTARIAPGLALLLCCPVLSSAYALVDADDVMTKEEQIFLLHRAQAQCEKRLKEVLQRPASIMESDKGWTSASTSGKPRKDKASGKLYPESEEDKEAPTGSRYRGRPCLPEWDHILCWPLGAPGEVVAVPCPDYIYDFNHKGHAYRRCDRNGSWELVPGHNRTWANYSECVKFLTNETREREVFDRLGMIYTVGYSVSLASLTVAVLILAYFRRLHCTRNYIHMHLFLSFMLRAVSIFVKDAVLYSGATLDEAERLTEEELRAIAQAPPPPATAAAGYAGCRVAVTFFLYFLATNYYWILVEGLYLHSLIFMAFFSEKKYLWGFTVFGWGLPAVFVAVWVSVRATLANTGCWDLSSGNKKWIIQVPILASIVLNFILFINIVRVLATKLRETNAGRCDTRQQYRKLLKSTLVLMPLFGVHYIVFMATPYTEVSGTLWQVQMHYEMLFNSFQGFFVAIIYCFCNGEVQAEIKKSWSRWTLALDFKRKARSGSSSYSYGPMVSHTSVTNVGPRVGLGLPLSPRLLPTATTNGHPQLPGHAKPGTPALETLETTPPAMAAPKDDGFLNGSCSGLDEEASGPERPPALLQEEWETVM
T1 sequence (P78324 whole entry, looked up): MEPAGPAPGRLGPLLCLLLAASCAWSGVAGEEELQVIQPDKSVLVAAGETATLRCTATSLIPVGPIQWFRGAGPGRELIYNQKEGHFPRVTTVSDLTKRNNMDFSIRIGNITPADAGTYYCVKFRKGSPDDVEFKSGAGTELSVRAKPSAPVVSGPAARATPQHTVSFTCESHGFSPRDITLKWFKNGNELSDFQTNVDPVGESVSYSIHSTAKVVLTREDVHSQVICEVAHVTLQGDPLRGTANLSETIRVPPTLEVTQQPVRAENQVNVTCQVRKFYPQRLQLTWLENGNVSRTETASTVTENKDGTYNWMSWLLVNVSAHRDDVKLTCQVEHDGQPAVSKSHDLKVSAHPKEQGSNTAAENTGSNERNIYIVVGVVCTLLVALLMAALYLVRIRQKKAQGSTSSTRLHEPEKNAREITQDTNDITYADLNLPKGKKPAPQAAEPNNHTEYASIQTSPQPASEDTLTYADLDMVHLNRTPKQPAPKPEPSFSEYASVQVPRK
T1 sequence (Q08722 whole entry, looked up): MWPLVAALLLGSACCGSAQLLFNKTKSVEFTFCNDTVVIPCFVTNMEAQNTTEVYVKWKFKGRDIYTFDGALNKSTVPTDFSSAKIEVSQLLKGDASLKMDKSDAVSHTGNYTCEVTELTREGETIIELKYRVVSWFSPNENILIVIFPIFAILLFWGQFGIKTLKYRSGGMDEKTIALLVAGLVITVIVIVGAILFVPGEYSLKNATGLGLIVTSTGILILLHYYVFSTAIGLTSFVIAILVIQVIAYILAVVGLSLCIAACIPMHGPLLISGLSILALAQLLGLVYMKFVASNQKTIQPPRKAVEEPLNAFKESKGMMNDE

CCOC(=O)c1c(C(C#N)=CN)c2ccc(Cl)c(Cl)c2n1C
active: [3] 10.9 µM
inactive: [1] | [2] | [4]

CCO/N=C(\CC)C1=C(O)CC(c2c(C)cc(C)cc2C)CC1=O (stereo not drawn)
inactive: [1] | [5] | [3] | [6] | [4]

O=[N+]([O-])/N=C1\NCCN1Cc1ccc(Cl)nc1
inactive: [1] | [5] | [3] | [6] | [4]

CC1=C(O)C(=O)C=C2C1=CC=C1[C@@]2(C)CC[C@@]2(C)[C@@H]3C[C@](C)(C(=O)O)CC[C@]3(C)CC[C@]12C
active: [1] 2.96 µM | [2] 2.96 µM | [3] 19.3 µM | [4] 7.69 µM

C[N+](C)(C)CC(=O)O
inactive: [1] | [7] | [8] | [9] | [5] | [3] | [6] | [4]

C[C@]12CC[C@H]3[C@@H](CCC4=CC(=O)CC[C@@]43C)[C@H]1CC[C@H]2OC(=O)CCC1CCCC1
active: [6] 6.11 µM
inactive: [1] | [5]

O=[N+]([O-])c1cc([N+](=O)[O-])c2ccccc2c1
inactive: [1] | [5] | [3] | [4]

O=S(=O)(F)Cc1ccccc1
inactive: [1] | [2] | [4]
active: [3] 1.53 µM

COc1cccc2c1[C@]13CCN(CC4CC4)[C@H](C2)[C@]1(OC)CCC(=O)C3
inactive: [1] | [5] | [3] | [6] | [4]

COc1cc([C@@H]2c3cc4c(cc3[C@@H](O)C3COC(=O)C32)OCO4)cc(OC)c1O (stereo partly drawn)
inactive: [5]
active: [1] 0.118 µM | [3] 0.0863 µM | [6] 0.172 µM | [4] 0.153 µM

CC[C@@H]1[C@@H](C)O[C@@](O)([C@@H](C)[C@H](O)[C@H](C)[C@H]2OC(=O)C=CC=C[C@@H](C)[C@@H]([C@@H](C)[C@@H](O)[C@H](C)[C@@]3(O)C[C@H](O[C@H]4C[C@H](O)[C@H](O)[C@H](C)O4)[C@H](CC)[C@@H](C)O3)OC(=O)C=CC=C[C@@H]2C)C[C@H]1O[C@H]1C[C@H](O)[C@H](O)[C@H](C)O1
active: [1] 3.32 µM | [2] 1.05 µM | [3] 43.2 µM | [6] 38.5 µM | [4] 13.7 µM

O=C(O)COc1ccccc1
inactive: [1] | [5] | [3] | [6] | [4]

O=C(Nc1ccncc1)C(=O)c1cn(Cc2ccc(Cl)cc2)c2ccccc12
active: [1] 0.0332 µM | [6] 0.0544 µM
inactive: [5]

COc1ccc(CC2NCCc3cc(OC)c(OC)cc32)cc1OC (stereo not drawn)
inactive: [1] | [5] | [3] | [4]

CC(C)[C@H]1C(=O)N[C@H](CO)Cc2c[nH]c3cccc(c23)N1C
inactive: [1] | [5] | [4]
active: [6] 10.9 µM

Nc1ccc(N=Nc2ccccc2)cc1
inactive: [1] | [2] | [4]

Clc1ccccc1C(c1ccccc1)(c1ccccc1)n1cccn1
inactive: [1] | [5] | [3] | [6] | [4]

O=C1CCC[C@@H]2[C@H]3CCCN4CCC[C@@H](CN12)[C@@H]34
inactive: [1] | [5] | [3] | [6] | [4]

C/C=C(/C)C(=O)O[C@H]1C(C)=C2[C@H]([C@@H]1OC(=O)CCCCCCC)[C@@](C)(OC(C)=O)C[C@H](OC(=O)CCC)[C@@]1(O)[C@H]2OC(=O)[C@@]1(C)O
active: [1] 2.06 µM
inactive: [7] | [8] | [9] | [10]

CCN1CCN(C(=O)Cc2ccc(Nc3ncc(F)c(Nc4ccc(C(=O)Nc5ccccc5Cl)cc4)n3)cc2)CC1
active: [1] 2.96 µM and 1.16 µM | [3] 4.32 µM | [6] 6.85 µM
inactive: [5]

CC=C(C)C(=O)N[C@@H](c1ccccc1)[C@@H](O)C(=O)O[C@H]1C[C@@]2(O)[C@@H](OC(=O)c3ccccc3)[C@@H]3[C@]4(OC(C)=O)CO[C@@H]4C[C@H](O)[C@@]3(C)C(=O)[C@H](OC(C)=O)C(=C1C)C2(C)C
inactive: [5]
active: [1] 0.0332 µM | [3] 0.0034 µM

c1cc2c(cc1[C@H]1OC[C@H]3[C@H]1CO[C@H]3c1ccc3c(c1)OCO3)OCO2
inactive: [1] | [3] | [6] | [4]

CC(C)[C@]12O[C@@H]1[C@@H]1O[C@]13[C@]1(O[C@H]1C[C@@H]1C4=C(CC[C@@]13C)C(=O)OC4)[C@H]2O
inactive: [5] | [3] | [6] | [4]
active: [1] 0.001 µM

ClC1=C(Cl)[C@]2(Cl)[C@@H]3[C@@H]4C[C@@H]([C@H]5O[C@@H]45)[C@@H]3[C@@]1(Cl)C2(Cl)Cl
inactive: [1] | [5] | [3] | [6] | [4]

CCOC(=O)Nc1ccc(NCc2ccc(F)cc2)cc1N
inactive: [1] | [2]
active: [3] 5.44 µM | [6] 1.37 µM | [4] 1.53 µM

O=C(O)CC[N+](=O)[O-]
inactive: [11] | [12] | [13] | [2] | [7] | [8] | [9] | [10] | [5] | [3] | [6] | [4]

CO/C=C(/C(=O)OC)c1ccccc1Oc1cc(Oc2ccccc2C#N)ncn1
active: [1] 3.16 µM | [2] 14.1 µM | [3] 22.4 µM | [4] 10 µM

O=C(Oc1ccc([N+](=O)[O-])cc1)N1CCN(Cc2cccc(Oc3ccccc3)c2)CC1
inactive: [1] | [2]
active: [3] 24.3 µM | [4] 6.85 µM

N#C[C@H](O[C@@H]1O[C@H](CO[C@@H]2O[C@H](CO)[C@H](O)[C@H](O)[C@H]2O)[C@H](O)[C@H](O)[C@H]1O)c1ccccc1
active: [1] 20.9 µM | [5] 17.2 µM | [3] 19.3 µM | [6] 38.5 µM | [4] 24.3 µM

NC1CCc2cc(O)c(O)cc2C1 (stereo not drawn)
inactive: [11] | [12] | [13] | [2] | [7] | [8] | [9] | [10] | [5] | [3] | [6] | [4]

Clc1cnc(Oc2ccc(Oc3ncc(Cl)cc3Cl)cc2)c(Cl)c1
inactive: [11] | [12] | [13] | [7] | [8] | [9] | [10] | [5] | [3] | [6] | [4]

COc1cc(C(O)CN)ccc1O (stereo not drawn)
inactive: [11] | [12] | [13] | [2] | [7] | [8] | [9] | [10] | [5] | [3] | [6] | [4]

C[C@]12N[C@H](Cc3ccccc31)c1ccccc12
inactive: [11] | [12] | [13] | [2] | [7] | [8] | [10] | [5] | [3] | [6] | [4]
